TRPV1 potentiator: potentiators of human vanilloid receptor 1 (TRPV1) | potentiation, % at 8.33 µM | Q8NER1 | 0.02% of 320,000 active | TRPV1-expressing cells, Fluo-8 calcium influx, capsaicin EC20 potentiation | AID 540277; in the data active means potentiation above about 80%; inconclusive means between about 30% and that limit; further: 0% is about no effect
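Fluo-8 calcium influx in TRPV1-expressing cells, kinetic read (ex 480/em 520 nm). Compound added and read 3 min for agonist activity, followed by capsaicin at EC20 final and 2 min further read for enhancement.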
hERG WT inh: inhibitors of human wildtype KCNH2 potassium channel | Q12809 | U2OS, BacMam KCNH2, thallium flux FluxOr; stronger effect = lower value | activity change, % at 1.84 µM | 0.37% of 340,000 active | AID 720551;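 active means maximum activity change below -70%; inconclusive means maximum activity change between -70% and -50%; inactive means maximum activity change above -50%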; further: on the % scale 0 is the no-effect control and ±100 the full control effect
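U2OS cells transduced with wild-type KCNH2 virus are loaded with FluxOr dye for 45 min, and thallium flux is measured in kinetic reads before and after stimulation buffer. Rate constants are normalized to DMSO controls.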
TRPV1 ag: activates the human vanilloid receptor TRPV1. Q8NER1. AID 540275. TRPV1-expressing cells, Fluo-8 calcium influx, agonist mode. 0.19% of 320,000 active. activation, % at 8.33 µM; in the data active means activation above about 80%; inconclusive means between about 30% and that limit; further: 0% is about no effect
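TRPV1-expressing cells were cultured overnight at 35.5C and loaded with Fluo-8 calcium dye for 40 to 90 min at room temperature. After a 10 s baseline, compound was added and calcium influx was read kinetically for 3 min (ex 480/em 520 nm).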
KCNH2 3.1 inh: KCNH2 3.1 (human) potassium channel inhibition. 0.95% of 340,000 active. activity change, % (tested at about 1.8 µM). U2OS KCNH2 3.1, thallium flux FluxOr; stronger effect = lower value;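 active means maximum activity change below -70%; inconclusive means maximum activity change from -70% to -50%; inactive means maximum activity change above -50%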;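 further: thallium influx rate constant from kinetic fluorescence after stimulation buffer; on the % scale 0 is the no-effect control and ±100 the full control effect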
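U2OS cells transduced with KCNH2 3.1 mutant virus (1.77 x 10^8 /mL, 4 h), plated overnight at 37 C, loaded 45 min with FluxOr dye plus Red40 quencher. Thallium flux rate constant from kinetic reads after stimulation buffer, normalised to controls.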
An asterisk follows results filed as active; i = inactive; u = inconclusive; x = not tested or not shown. This is a sample that favours compounds with a hit; in the whole collection about 1.2% have one here.

SMILES	TRPV1 potentiator	hERG WT inh	TRPV1 ag	KCNH2 3.1 inh
O=C(Cc1ccccc1)Nc1ccccc1C(=O)Nc1ccccc1	-12	6	u	-123*
CCc1ccc(NC(=O)c2cc(C)on2)cc1	-22	34	u	-3
O=C(CSc1ccc(Cl)cc1)N1CCN(c2ccc([N+](=O)[O-])cc2Cl)CC1	0	u	2	-88*
Cc1cccc(NC(=O)C2CCCN2/C=C/C(=O)C(F)(F)F)c1C (stereo not drawn)	-2	-2	-2	1
Cc1cc(OCCN2CCC(Cc3ccccc3)CC2)ccc1[N+](=O)[O-]	-7	0	10	-71*
CCCCN1C(=O)C(C(=O)OCc2ccccc2)CC2=C1CCCC2=O (stereo not drawn)	x	0	x	14
CCOc1ccc2ncc(C(=O)c3ccc(OC)cc3)c(N3CCN(CC)CC3)c2c1	6	u	10	-75*
COc1cc(OC)cc(-c2c(-c3cccs3)c3cc(-c4ccc(CN5CCOCC5)cc4)ccc3n2C)c1	x	-2	x	-6
CCN1CCCC1CNc1ncnc2c1[nH]c1ccc(Cl)cc12 (stereo not drawn)	4	-112*	-4	-110*
O=C(COC(=O)C1CCN(c2ccc(C(F)(F)F)cn2)CC1)c1ccc(F)cc1	u	-44	0	-78*
CC(OC(=O)c1cccc(S(=O)(=O)N(C)C)c1)C(=O)NCC(=O)Nc1ccc(F)c(F)c1F (stereo not drawn)	x	-8	x	15
Cc1nn(CC(=O)NCCCN2CCC(Cc3ccccc3)CC2)c(=O)c2cc(-c3ccccc3)nn12	3	-87*	3	-103*
Cc1cc(Br)ccc1NC(=O)c1sc2ncnc(N3CCN(c4ccccn4)CC3)c2c1C	5	-106*	5	-110*
COc1ccc([C@H]2C[C@H](O)[C@@H](n3cc(-c4ccc(F)cc4)nn3)CN2C(=O)C2CCCCC2)cc1	x	12	x	-1
CC(C)[C@H](NS(=O)(=O)c1ccccc1)C(=O)OCC(=O)N1N=C(c2ccc(Cl)cc2)CC1c1ccco1 (stereo partly drawn)	-9	-13	-1	-75*
CCCCCn1c(N2CCN(Cc3ccccc3)CC2)nc2c1c(=O)[nH]c(=O)n2C	-34	u	22	-75*
c1ccc(COc2ncnc3c2ncn3CCCNCc2ccc3c(c2)OCO3)cc1	x	0	x	-10
CC(=O)c1ccc(NC(=O)C(C)N2CCN(C/C=C/c3ccccc3)CC2)cc1 (stereo not drawn)	-14	23	1	u
CN(C)CCN(C(=O)/C=C/c1cccs1)c1nc2ccc(F)cc2s1	-6	-8	-2	u
CN(C)CCCN(C(=O)CCc1ccccc1)c1nc2ccc(Br)cc2s1	-19	-36	0	-87*
CCCN1CCC(=O)N([C@H](CSc2ccccc2)Cc2ccccc2)CC1	-14	34	21	u
CN(C)S(=O)(=O)c1cccc(C(=O)N(Cc2ccc(F)cc2)Cc2ccco2)c1	-7	1	5	-4
OC(CNCc1ccccn1)c1ccccc1 (stereo not drawn)	-1	2	2	12
O=C(c1ccc(Cl)cc1)N1CCC(O)(CSc2ccc(Cl)cc2)CC1	x	-28	x	-89*
COc1cc(/C=C(\C(=O)O)c2ccc(S(=O)(=O)N3CCCC3)s2)ccc1OCCC(C)C	x	-3	x	4
SMILES	TRPV1 potentiator	hERG WT inh	TRPV1 ag	KCNH2 3.1 inh
CCCOc1ccc(C(=O)Nc2cccnc2)cc1	0	-3	u	-7
CCOc1nc(Nc2ccc(OC)c(Cl)c2)nc(N2CCN(c3ccc(OC)cc3)CC2)n1	-2	3	2	-109*
CCOc1ccc(CN2CCN(Cc3cccn3-c3ncccn3)CC2CCO)cc1 (stereo not drawn)	5	u	-7	-111*
O=C(NC1CC1)C1=NOC(CNc2ncc(C(F)(F)F)cc2Cl)C1 (stereo not drawn)	-5	20	80*	-2
O=C(OCc1ccccc1)N1CCC2CC1c1cc(/C=C/CCCSc3ncccn3)ccc12 (stereo not drawn)	x	-12	x	5
CCCC[C@]12Cc3cc(OC)c(OC)cc3C(O1)c1c(cc(-c3ccccc3)oc1=O)O2	i	x	i	x
O=C(NC(=S)Nc1cccc([N+](=O)[O-])c1)c1ccccc1	-16	2	12	18
CCN(CC)CCOC(=O)c1ccc(NC(=O)CSc2nnc(-c3cccs3)n2CC)cc1	x	8	x	-12
CN1CCN(C2=CC3=CC(=C(C#N)C#N)CCC3CC2)CC1 (stereo not drawn)	-5	-22	184*	u
CCCCNc1c(-c2ccc(SC3CCCCC3)c(OC)c2)nc2ccc(C)cn12	x	8	x	-72*
COc1ccc(CC(=O)Nc2oc(-c3ccccc3)c(-c3ccccc3)c2C#N)cc1OC	-3	4	84*	-18
O=S(=O)(c1ccc(Cl)cc1)N1CCC(n2cnc3cc(C(F)(F)F)ccc32)CC1	x	-41	x	-83*
COc1ccc(CCNC(=O)c2ccc(CN3CCC(Cc4ccccc4)CC3)cc2)cc1OC	-9	-23	8	-93*
CCc1nc(Nc2ccccc2)c2oc3ccccc3c2n1	-7	-11	84*	-31
CCCCCC(=O)NC(NC(=S)N1CCOCC1)C(Cl)(Cl)Cl (stereo not drawn)	-8	-2	83*	0
c1ccc2c(c1)oc1c(Nc3ccc(CN4CCOCC4)cc3)ncnc12	-8	3	84*	-25
CCOc1ccccc1NC(=O)c1nnn(CC(=O)Nc2ccc3c(c2)OCO3)c1N	7	-13	26	3
Cc1ccc(SC[C@H](c2ccccc2)N2CCN(CCc3ccccc3)CCC2=O)cc1	-12	-142*	-2	-114*
CCOC(=O)C1=C(C(=O)OCC)N(CC)CCC1=O	x	-13	x	-5
Cc1sc2ncnc(N3CCN(CCOc4ccc(Cl)cc4)CC3)c2c1C	5	-21	5	-79*
CCOC(=O)N1CCN(c2ccc([N+](=O)[O-])cc2)CC1	-23	2	u	-22
O=C(Cc1cccc(NC(=O)C2CCN(C(=O)CCc3ccccc3)CC2)c1)Nc1cccc(C(=O)N2CCCCC2)c1	x	17	x	-47
c1ccc(CN2CCN(c3nc(NCc4ccco4)c4ccccc4n3)CC2)cc1	u	-48	0	-108*
COc1cc(OC)c(NC(=O)c2ccc3c(SCC(=O)O)c4c(nc3c2)CCCC4)cc1Cl	-2	4	2	-104*
CCCn1c(N2CCN(C(=O)Nc3ccccc3)CC2)nc2ccccc21	3	10	u	-105*
SMILES	TRPV1 potentiator	hERG WT inh	TRPV1 ag	KCNH2 3.1 inh
COC(=O)[C@@]12CCCCN1[C@H](c1ccc(-c3ccc(OC)cc3)c(OC)c1)[C@@H]1C(=O)N(C)C(=O)[C@@H]12	-14	4	4	-25
O=[N+]([O-])c1ccc(N2CCN(Cc3ccc4c(c3)OCO4)CC2)nc1	-19	21	2	-11
CC1(C)CC(NCCN2CCN(C3=CC(=C(C#N)C#N)CC(C)(C)C3)CC2)=CC(=C(C#N)C#N)C1	7	0	9	-18
CCOC(=O)C1(CCc2ccccc2)CCN(Cc2ccc(OC)cc2)CC1	1	-136*	8	-111*
Cc1ccc(SC[C@H](Cc2ccccc2)N2CCN(CC(C)C)CCC2=O)cc1	-19	x	u	x
CC(NC(=O)c1cc(COc2ccc(-n3cncn3)cc2)on1)c1ccc(F)cc1 (stereo not drawn)	x	-1	x	9
